Measurements published in paper PMC4336329 (PLoS ONE, 2015).
The campaign covered roughly 310,000 compounds. About 2,200 (0.71%) showed an effect of 50% or more. Effects have a minus sign here. Many of the other results were omitted from the sample, so strong results are more common in it than they were.

target: human ether-à-go-go-related gene (hERG) potassium channel (human, UniProt Q12809); experiment: primary screen, population patch clamp on CHO cells stably expressing hERG; higher = less effect of the substance
Sequence (Q12809 whole entry, looked up): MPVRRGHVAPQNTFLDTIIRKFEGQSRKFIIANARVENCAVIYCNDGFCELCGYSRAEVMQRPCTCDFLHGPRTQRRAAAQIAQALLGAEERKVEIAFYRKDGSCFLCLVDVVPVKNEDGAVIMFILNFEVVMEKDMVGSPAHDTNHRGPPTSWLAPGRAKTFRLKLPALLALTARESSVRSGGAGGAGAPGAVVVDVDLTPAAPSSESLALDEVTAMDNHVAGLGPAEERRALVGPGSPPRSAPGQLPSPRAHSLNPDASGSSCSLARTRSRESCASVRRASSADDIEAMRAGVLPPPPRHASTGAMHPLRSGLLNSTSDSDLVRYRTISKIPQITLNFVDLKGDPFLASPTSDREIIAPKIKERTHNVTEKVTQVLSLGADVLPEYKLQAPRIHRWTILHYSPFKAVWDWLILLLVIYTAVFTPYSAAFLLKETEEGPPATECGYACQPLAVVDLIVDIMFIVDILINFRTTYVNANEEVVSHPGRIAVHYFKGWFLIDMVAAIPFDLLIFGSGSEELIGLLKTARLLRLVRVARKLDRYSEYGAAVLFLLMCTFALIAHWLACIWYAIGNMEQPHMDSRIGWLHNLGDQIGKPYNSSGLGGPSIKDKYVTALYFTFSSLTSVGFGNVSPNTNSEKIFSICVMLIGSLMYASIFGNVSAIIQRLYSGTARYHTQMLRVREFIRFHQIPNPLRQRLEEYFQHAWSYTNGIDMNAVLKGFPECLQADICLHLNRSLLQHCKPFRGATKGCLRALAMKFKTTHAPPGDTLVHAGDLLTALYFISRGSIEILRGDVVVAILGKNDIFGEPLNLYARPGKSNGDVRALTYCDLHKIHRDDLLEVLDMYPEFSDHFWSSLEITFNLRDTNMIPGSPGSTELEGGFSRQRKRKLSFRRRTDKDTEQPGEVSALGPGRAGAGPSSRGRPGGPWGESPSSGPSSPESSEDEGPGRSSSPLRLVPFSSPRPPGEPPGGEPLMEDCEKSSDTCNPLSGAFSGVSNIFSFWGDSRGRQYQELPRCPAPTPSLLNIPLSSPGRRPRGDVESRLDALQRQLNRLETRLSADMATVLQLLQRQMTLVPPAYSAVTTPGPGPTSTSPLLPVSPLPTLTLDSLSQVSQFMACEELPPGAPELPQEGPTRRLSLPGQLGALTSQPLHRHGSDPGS
Procedure: Briefly, Chinese hamster ovary (CHO) cells stably expressing the hERG channel were dislodged from tissue culture flasks and dispensed into PPC plates. […] During the recording, background leak currents were estimated by a 100 ms step to -80 mV from an initial holding potential of -70 mV and subtracted from the subsequent current measurement. The campaign was conducted in two phases using slight differences in recording protocol. In the first phase, the initial voltage pulse used a 100 ms step to -30 mV from a holding potential of -70 mV, a 2 s conditioning step to +25 mV, and a 2 s test step to -30 mV. During the second phase of the screen, the potential during the conditioning step was raised to +45 mV. In both phases of the campaign, a secondary voltage pulse was applied using the same parameters as the second phase initial pulse. The initial and secondary pulses were applied in the absence of compound, and upon application of 1 μM and 10 μM test concentrations. Small molecule effects on hERG current density were quantified by […].

SMILES	hERG current change (%, negative = inhibition) at 1uM [%]
COc1ccc(N2CCc3c(C)nc4c(OC)cccc4c32)cc1	-28.3
CN(C)CCN(Cc1ccc(Cl)cc1)c1ccccn1.Cl	-57.1
N#Cc1cccc(NC(=O)COc2ccc(-n3ccnc3)cc2)c1	-51
Cc1csc2nc(NC(=O)c3ccccc3)sc(=O)c12	8.93
CCOc1ccc(CN2CCCC(C(=O)c3ccccc3OC)C2)cc1 (centres unmarked)	-74.1
CC(C)(C)OC(=O)N1CCC(c2cc(-c3cccs3)n[nH]2)CC1	4.89
COc1ccc(CCC(=O)N2CCN(c3ccccc3)CC2)cc1OC	13.5
CCOC(=O)c1nc2cc3n(c(C)c-2c1C)C(C)C(C)=C3C.Cl (centres unmarked)	-13.9
CCCN1C2CCCC1CC(NC(=S)Nc1cc(C)ccc1C)C2 (centres unmarked)	8.55
CC(C)OC(=O)/C(=C\c1ccccc1)NC(=O)c1ccccc1	9.47
CCCCC(=O)Nc1cccc(NC(=O)c2cccnc2Cl)c1	6.85
O=C(Nc1ccncc1)C1COc2ccccc2O1 (centres unmarked)	1.88
Cc1ccccc1OCc1n(CC(=O)OC2CC(C)CCC2C(C)C)c2ccccc2[n+]1C.[Cl-] (centres unmarked)	-1.86
CNC(=O)C(=O)NCCN1CCN(C(=O)c2ccc([N+](=O)[O-])cc2)CC1	9.09
CCCCCN1C=CC=C/C1=C\C=C(C#N)C#N	-28.2
CCOC(=O)c1cnc2ccccc2c1NCCO	-15.2
Cc1ccc(/C(O)=C2\C(=O)C(=O)N(CCN(C)C)C2c2ccccc2F)cc1 (centres unmarked)	-6.65
O=c1c2cc(NC(=S)NCCN3CCCCCC3)ccc2nc2n1CCCCC2	7.57
CCOC(=O)C1CCN(S(=O)(=O)c2cc3c(cc2C)NC(=O)CO3)CC1	-13.1
COc1ccc(CCN(C(=O)c2ccc(F)cc2)C2=CC3CCC(C2)N3C)cc1OC.Cl (centres unmarked)	-22.6
CCN(CC)CCn1c(=N)n(CC(O)COc2cccc(C)c2)c2ccccc21.Cl (centres unmarked)	-22.1
COC(=O)Oc1ccc(/C=N/NC(=O)CN(c2ccccc2Cl)S(C)(=O)=O)cc1OC	9.16
Cc1ccc(S(=O)(=O)Nc2cccc(C(=O)NCc3ccc(S(N)(=O)=O)cc3)c2)cc1	12.7

SMILES	hERG current change (%, negative = inhibition) at 1uM [%]
COc1cc(/C=C2\SC(N3CCc4ccccc4C3)=NC2=O)cc(OC)c1OC	5.93
O=c1cc(NCc2ccco2)c2ccccc2o1	11.6
CCOc1ccc2[nH]c(O)c(NC(C)=O)c2c1	5.98
COCC(=O)N(Cc1cc2cc(C)ccc2[nH]c1=O)c1ccc(C)c(C)c1	16.4
CN(C)CCNC(C(=O)Nc1cccc(C(F)(F)F)c1)c1ccccc1.O=C(O)C(=O)O (centres unmarked)	-14.6
CCCCCCCN1C(Nc2ccccc2)=NC[C@@H]1Cc1ccccc1	-79.6
Cc1ccc2nc(C)n(-c3ccc(F)cc3)c(=O)c2c1	19
CSc1nc(NCc2ccco2)c2c3c(sc2n1)CN(C)CC3	-38.8
O=C(N/C(=C\c1ccccc1Cl)C(=O)N1CCOCC1)c1ccc([N+](=O)[O-])cc1	-31.6
COc1cc(CCC(=O)N2CCN(c3ccc([N+](=O)[O-])cc3)CC2)cc(OC)c1OC	-83.6
COc1ccc(CC(=O)Nc2ccc(-c3noc(-c4ccccc4OC)n3)cc2)cc1	-11.7
COc1ccc(S(=O)(=O)NCc2c(-c3ccccc3)noc2C)c(OC)c1	3.4
COc1ccc(C2c3ccc4ccccc4c3Oc3ncn(CCCO)c(=N)c32)cc1 (centres unmarked)	-40.6
CCOC(=O)C1(CCc2ccccc2)CCN(Cc2c(O)cccc2OC)CC1	-28.7
Cc1oc(-c2ccc(Cl)cc2)nc1CN1CCCC(C(=O)NC2CC2)C1 (centres unmarked)	-18.2
CCc1cc2c(=O)n(Cc3ccco3)c(SCC(=O)NCC3CCCO3)nc2s1 (centres unmarked)	-60.5
NC(=O)c1ncn([C@@H]2O[C@H](CO)[C@@H](O)[C@H]2O)n1	25.8
COc1ccc(C(=O)c2c3ccc(C(F)(F)F)cc3[n+]([O-])n2CCC[NH3+])cc1.[Cl-]	-63
COc1ccc(NC(=O)CN2CCN(c3ccc(F)cc3)CC2)cc1Cl	13.2
Clc1ncc(CSc2ccccc2)s1	5.7
O=C(N/C(=C\c1cccc([N+](=O)[O-])c1)C(=O)N1CCOCC1)c1cccc(Br)c1	7.37
COc1cc(/C=c2\sc3n(c2=O)CCCN=3)ccc1O	13.5
CCCN(CCC)C(=O)Nc1cc(Cl)ccc1OC	14.4

SMILES	hERG current change (%, negative = inhibition) at 1uM [%]
CCOC(=O)N1CCN(CC(=O)Nc2ccc(F)cc2)CC1	-73
Cc1ccccc1C(=O)c1cccn1CC(=O)NCCCN1CCCCC1	0.894
O=c1nc(-c2ccccc2)cc(C(F)(F)F)[nH]1	21.3
COc1ccc(NC(=O)c2cc([N+](=O)[O-])ccc2N2CCN(C)CC2)cc1	-15.5
CCOCCCNC(=S)Nc1ccc2nc(N3CCN(CC)CC3)cc(C)c2c1	10.7
COc1ccc(CC(=O)Nc2cc(S(=O)(=O)N3CCCCC3)ccc2N2CCN(C)CC2)cc1	-7.26
COc1ccc(N2CCN(C(=O)CSc3ccccc3)CC2)cc1	12.7
C=CCc1ccccc1OCC(O)CN1CCN(c2ccccc2F)CC1.Cl (centres unmarked)	-0.42
COc1ccc(-n2c(O)c(/C=C3\C=Nc4ccc(Br)cc43)c(=O)[nH]c2=O)cc1	12
Cc1cccn2c(=O)c3cc(C(=O)NCCN4CCOCC4)c(=N)n(CCCN4CCOCC4)c3nc12	16.7
Nc1nc(CN2CCN(c3ccccc3F)CC2)nc(Nc2ccc3c(c2)OCCO3)n1	-38
CCOC(=O)C1(Cc2ccccc2)CCN(CC2CC=CCC2)CC1 (centres unmarked)	-5.83
Oc1c(Cl)cc(Cl)cc1C=Nc1ccc2c(c1)OCCO2	16
CCOC(=O)C1(Cc2ccccc2)CCN(Cc2cccc3nccnc23)CC1	-10.3
CC(=O)N1CCN(Cc2nc3cc([N+](=O)[O-])ccc3n2C)CC1	14
Nc1nc(CSc2nnnn2-c2ccc(Cl)cc2)nc(N2CCOCC2)n1	11.5
Cc1cc(C)n2c(SC(C)C(=O)NC3(C#N)CCCCC3)nnc2n1 (centres unmarked)	11.7
Cc1ccc2cc(CCNC(=O)c3ccc(S(=O)(=O)N4CCOCC4)cc3)c(=O)[nH]c2c1C	11.8
Cc1ccc(C)c2c(SC(C)C(=O)NCc3ccco3)nc(-c3ccccc3)nc12 (centres unmarked)	-71.2
O=C(CCN1CCN(c2ccc(F)cc2)CC1)Nc1ccccc1F	-9.21
COCCn1c(=N)c(C(=O)NCCc2ccc(OC)cc2)cc2c(=O)n3cccc(C)c3nc21	-95.4
COc1ccc(C(=O)C2CCN(C(=S)Nc3ccc(F)cc3)CC2)cc1	-6.05
O=C1C2CCCCN2C(=O)N1CCCCN1CCN(c2ccc([N+](=O)[O-])cc2)CC1 (centres unmarked)	-80.7

SMILES	hERG current change (%, negative = inhibition) at 1uM [%]
COc1cc(C(=O)NC2Cc3ccccc3C2)ccc1OC1CCN(C(C)=O)CC1	9.82
O=C(Cc1ccc(F)cc1)Nc1c(C(=O)N2CCN(c3ncccn3)CC2)oc2ccccc12	-8.61
C=CCn1c(SCC(=O)O)nnc1-c1cccs1	9.03
O=C(c1ccco1)N1CCN(Cc2nnc(-c3ccccc3)o2)CC1	-6.25
COc1cccc(C(=O)CN(C(=O)c2ccc(Cl)cc2Cl)N2C(=O)c3ccccc3C2=O)c1	8.71
COc1ccc2[nH]cc(C(=O)CN(C)CCc3ccc(OC)c(OC)c3)c2c1	-60.6
Cc1cccc(N2CCN(CC(O)COCc3cccs3)CC2)c1C (centres unmarked)	-63.9
Cc1cccc(N2CCN(C(=O)c3cc4c(=O)[nH]c5ccccc5c4n3C)CC2)c1C	11.2
CCOC(=O)C(C)(C)N(Cc1ccc(Cl)cc1)S(=O)(=O)c1ccc(Cl)c([N+](=O)[O-])c1	13.2
COc1ccc(Cl)cc1NC(=O)CSc1nnc(Cc2cccn2C)n1-c1ccc(F)cc1	2.71
COc1cc(O)c(C(CCN2CCCC(C)C2)c2ccc3c(c2)OCO3)c(OC)c1 (centres unmarked)	-84.1
COc1cc(/C=N/NC(=O)C2CCN(CC(O)COCc3ccccc3)CC2)ccc1O (centres unmarked)	-63.6
CC(C)=CCN1CCN(Cc2cccn2-c2ccccn2)CC1CCO (centres unmarked)	-19.9
CCC(c1nnnn1C1CCCCC1)N1CCN(C2CCCC2)CC1.Cl (centres unmarked)	11.6
COc1ccc(C(=O)N2CCC(C(=O)Nc3ccc(OC)c(OC)c3)CC2)cc1	10.7
Cc1ccc(N2NC(=O)/C(=C\c3cc4c(cc3[N+](=O)[O-])OCO4)C2=O)cc1C	0.881
OC(COCc1ccco1)CN1CCN(C(c2ccccc2)c2ccccc2)CC1 (centres unmarked)	-79.1
Cc1ccc(N2C(=O)CC(NCc3ccc4c(c3)OCO4)C2=O)cc1Cl (centres unmarked)	-12.2
CCN(CC1CCCN(CCc2cccc(OC)c2)C1)C(=O)c1ccoc1C (centres unmarked)	-27.8
CN(c1ncnc(N)c1[N+](=O)[O-])C1CCCCC1	12.5
